CBFb RUNX1 block: inhibitors of human CBF-beta and RUNX1 interaction; AlphaScreen CBFb-His/RUNX1-biotin binding, biochemical; Potency, µM (series often up to 59.8 µM), for inactives: top-dose activity, negative = inhibition, usual class: inhibitors; 230,000 tested, under 10 active; Q01196+Q13951; further: % of control where 0% means no effect
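Bead-based AlphaScreen assay; binding partners His-tagged CBF-beta and biotinylated RUNX1 at 30 nM each. Compound exposure 15 min after a 20-min protein preincubation; bead step 90 min; all steps at room temperature.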
HTT aggregate: reduces HttQ103-GFP aggregates in PC12 cells; PC12 HttQ103-GFP aggregates, Acumen cytometry, 40 h; Potency, µM (series often up to 46.1 µM), for the others: top-dose activity change, negative = inhibition, actives largely listed as inhibitors; 1.1% of 220,000 active; further: potency means the concentration at half of the fitted maximal effect; on the % scale 0 is the no-effect control and ±100 the full control effect; nearly all actives have a fitted effect of over 60% in size
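Quantitative HTS on tebufenozide-induced (100 nM) PC12 cells stably expressing polyQ103 Huntingtin exon 1–GFP. Reduction of bright GFP aggregates, detected by laser scanning cytometry after lysis, identified actives across the titration.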
HTT ATP protect: protects HTT-Q103 PC12 cells, measured by ATP; PC12 HTT-Q103 induced, cytoprotection, ATP luminescence, 40 h; Potency, µM (titrated, usually from 56.4 µM), for inactives: cytoprotection (ATP increase), most hits filed as activators; 0.14% of 230,000 active; further: potency means the concentration at half of the fitted maximal effect; % of control where 0% means no effect; nearly all actives have a fitted effect of over 45% in size
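Quantitative HTS on tebufenozide-induced (100 nM) PC12 cells expressing HTTQ103 exon 1–GFP; compounds tested as a concentration series; survival measured via cellular ATP.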
HPGD inh: blocks human HPGD enzyme activity; Potency, µM, for inactives: at the highest dose activity change, negative = inhibition, actives largely listed as inhibitors; P15428; purified HPGD, NADH fluorescence kinetic, PGE2 substrate; 4.3% of 150,000 active; active means well fitted inhibition curve with a large enough effect, not every such curve was filed as active; inconclusive means small, poorly fitted or top-dose-only effect, or another doubt; inactive means no such curve, though single readings can be large or run the other way; further: potency means the concentration at half of the fitted maximal effect; on the % scale 0 is the no-effect control and ±100 the full control effect
Target sequence (P15428 whole entry, looked up): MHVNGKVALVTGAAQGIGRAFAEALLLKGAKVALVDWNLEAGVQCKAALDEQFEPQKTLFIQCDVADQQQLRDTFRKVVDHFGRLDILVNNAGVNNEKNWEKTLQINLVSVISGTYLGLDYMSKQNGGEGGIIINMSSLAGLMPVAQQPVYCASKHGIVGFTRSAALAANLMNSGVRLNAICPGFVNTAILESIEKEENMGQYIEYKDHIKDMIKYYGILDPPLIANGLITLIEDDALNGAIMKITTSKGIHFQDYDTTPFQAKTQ
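NADH formation kinetics: reaction with 30 uM PGE2 and 1 mM NAD+ (final), 20 nM enzyme, Tris-HCl pH 8 with Tween 20, after 15 min compound preincubation at room temperature. Fluorescence change, last versus first of five reads.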
KDM4E inh: JMJD2E (human) inhibition; Potency, µM (doses to about 57.1 µM), for inactives: top-dose activity change, negative = inhibition, usual class: inhibitors; 1.6% of 230,000 active; AID 2147; JMJD2E catalytic domain, FDH-coupled NADH fluorescence (FDH is formaldehyde dehydrogenase); B2RXH2; active means well fitted inhibition curve with a large enough effect, not every such curve was filed as active; inconclusive means small, poorly fitted or top-dose-only effect, or another doubt; inactive means no such curve, though single readings can be large or run the other way;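 further: potency means the concentration at half of the fitted maximal effect; 0% = wells with enzyme and -100% = buffer wells without enzyme; nearly all actives have a fitted effect of over 50% in size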
Target sequence (B2RXH2 1-337 limits assumed): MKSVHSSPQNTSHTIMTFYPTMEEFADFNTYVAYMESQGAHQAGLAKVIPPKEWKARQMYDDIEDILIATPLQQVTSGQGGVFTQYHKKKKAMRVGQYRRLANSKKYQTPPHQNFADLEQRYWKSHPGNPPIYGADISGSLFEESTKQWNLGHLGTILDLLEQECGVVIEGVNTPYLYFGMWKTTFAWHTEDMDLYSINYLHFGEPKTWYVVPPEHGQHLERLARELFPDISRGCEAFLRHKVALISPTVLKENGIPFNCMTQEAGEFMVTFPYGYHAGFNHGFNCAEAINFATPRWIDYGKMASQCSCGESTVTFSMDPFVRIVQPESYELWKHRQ
ALDH1A1 inh: inhibitors of human aldehyde dehydrogenase 1A1; P00352; Purified ALDH1A1, NADH fluorescence, propionaldehyde substrate; Potency, µM (highest dose often 75.3 µM), for the others: at the top dose activity, negative = inhibition, hits mostly inhibitors; 7.3% of 220,000 active; AID 1030; active means well fitted inhibition curve with a large enough effect, not every such curve was filed as active; inconclusive means small, poorly fitted or top-dose-only effect, or another doubt; inactive means no such curve, though single readings can be large or run the other way;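 further: potency means the concentration at half of the fitted maximal effect; plate controls were no enzyme wells and a reference inhibitor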
* = called active by the depositor; ? = inconclusive; . = no result given; ! = repeats disagree; [ ] = another dose, or the depositor's remark. In the library only some 9.8% were active in any assay of this set; here they are far more common. Unless noted, the call rests on the fitted dose curve; in most records, active means well fitted curve in the direction sought with a large enough effect; inconclusive means small, poorly fitted or top-dose-only effect, or another doubt; inactive means no such curve, though single readings can be large; an effect the other way counts as inactive or inconclusive.

SMILES | CBFb RUNX1 block | HTT aggregate | HTT ATP protect | HPGD inh | KDM4E inh | ALDH1A1 inh
C=C(C)C(=O)OC | -8%[21.7 µM] | . | -11% | 1% | . | 28%
CNC(=S)N1CCN(c2ccc(OC)cc2)CC1 | -1% | 13% | 8% | -10% | -3% | 5%
C/C(=N\NC(=O)CN(c1ccccc1)S(C)(=O)=O)c1ccccc1O | 1% | ? | 1% | . | 18µM* | -6%
CCOc1ccc(NC(=O)N2CCC(NC(=O)C(Cc3ccc(OC)c(OC)c3)NC(C)=O)CC2)cc1 (stereo not given) | 8% | -4% | ? | 3% | -2% | 0.056µM*
COCCOC(=O)c1c(NC(=O)CNc2ccc(C)c(F)c2)sc(C(N)=O)c1C | 6% | 8%[9.22 µM] | -2%[10 µM] | . | -1% | ?
COc1ccc(NC(=O)C2CCC(CNS(=O)(=O)c3cccs3)CC2)cc1 (stereo not given) | 7% | 4% | -29% | . | 1% | ?
COc1cc(/C=c2\s/c(=C(/C#N)C(=O)N3CCCC3)n(-c3ccccc3)c2=O)ccc1O | -10% | 10% | -10%[10 µM] | -13% | -2% | 23%
COc1ccccc1/C=C/C=N/n1c(-c2ccccc2)n[nH]c1=S | -8% | 16%[9.22 µM] | -3%[10 µM] | . | -6% | 28µM*
O=[N+]([O-])c1ccc2ncccc2c1CCc1c([N+](=O)[O-])ccc2ncccc12 | . | . | 4%[10 µM] | -5% | . | 11%[13.5 µM]
CCOC(=O)N1CCC(NC(=O)C2CCC(CNS(=O)(=O)c3ccc(OC)cc3)CC2)CC1 (stereo not given) | -1% | 13% | 2% | -4% | 3% | -8%
O=C(CN1C(=O)NC2(CCCCCCC2)C1=O)N1CCN(C(=O)c2ccco2)CC1 | -10% | 4% | 6%[10 µM] | 1% | -2% | 11µM*
Cc1ccc(S(=O)(=O)c2ccccc2)cc1S | -4% | -2% | -1% | . | 4% | ?
COc1ccc(-n2nnnc2Sc2ccc(S(=O)(=O)N3CCOCC3)cn2)cc1 | -1% | -9% | -8%[10 µM] | 7.1µM* | 1% | 2.8µM*
Cc1cc(O)cc(O)c1C(=O)OC1(C)C(=O)C=C2C=C(/C=C/C(=O)O)OC=C2C1=O (stereo not given) | ? | . | ? | -17% | ? | ?
O=C(c1ccc(OC2CCN(C(=O)C3CC3)CC2)cc1)N(CCO)Cc1ccccc1 | 8% | 16%[9.22 µM] | 17%[10 µM] | . | 6% | .
CCOc1ccc(C(=O)C2CCN(CC(=O)Nc3ccccc3N3CCOCC3)CC2)cc1 | 0% | ? | -16%[10 µM] | -25% | -4% | 25µM*
O=[N+]([O-])c1ccc(O)c(/C=N/Nc2ccccc2Cl)c1 | -1% | ? | -12% | . | -2% | -7%
N#Cc1ccc(S(=O)(=O)N2CCc3[nH]c4ccc(F)cc4c3C2)cc1 | 1% | -6%[9.22 µM] | -18%[10 µM] | . | -9% | .
O=C1c2ccccc2C(=O)N1CCCCN(C(=O)c1cc([N+](=O)[O-])cc([N+](=O)[O-])c1)c1ccc(Cl)cc1 | ? | 10% | 17%[10 µM] | -7% | 6% | 1.4µM*
O=C(c1cccc(C(F)(F)F)c1)N1CCCCCC1 | 1% | -28% | 27%[10 µM] | ? | 5% | 12%
COc1ccc(NC(=O)c2ccc3ccccc3c2)cc1NS(=O)(=O)c1ccc(F)cc1 | -5% | 5% | 8%[10 µM] | -2% | -13% | 25%
NNC(=S)Nc1ccccc1Cl | -12% | -3% | 22%[10 µM] | . | ? | 28µM*
Cc1cc(-c2nnc(SCC(=O)Nc3ccccc3C(F)(F)F)o2)c(C)n1-c1ccccc1 | -2% | ? | -52% | -15% | 3% | 11µM*
O=C(c1cc2ccccc2c(=O)o1)N1CCc2ccccc2C1 | -6% | 9% | -20% | 25µM* | -1% | 2%
NC(=O)c1c(NC(NC(=O)c2ccco2)(C(F)(F)F)C(F)(F)F)sc2c1CCCC2 | 2% | -19% | -21% | -6% | ? | 32µM*
SMILES | CBFb RUNX1 block | HTT aggregate | HTT ATP protect | HPGD inh | KDM4E inh | ALDH1A1 inh
O=c1cc(-c2ccc(O)cc2)oc2cc(O[C@H]3OC(CO)C(O)C(O)C3O)cc(O)c12 (stereo not given in full) | 6% | . | 5% | -8% | -10% | -1%
CN(CCc1nc2ccc(Cl)cc2[nH]1)Cc1nc(CC2CC2)no1 | -5% | -5%[9.22 µM] | -5%[10 µM] | . | 14% | ?
O=C(CN1C(=O)C2C3C=CC(C3)C2C1=O)N1CC(=O)N(CCc2ccccc2)C(=O)C1 (stereo not given) | 9% | -5% | 20%[10 µM] | -4% | 0% | 28µM*
CN(C)S(=O)(=O)c1cc(NC(=O)CN2CCN(c3ccc(O)cc3)CC2)ccc1Cl | -7% | -1% | -10% | . | ? | 13µM*
CCOC(=O)C1=C(C)N(c2ccccc2)C(=O)/C1=C\c1ccco1 | -1% | 7% | -8%[10 µM] | -18% | 5% | 11µM*
O=C(Nc1c(Cl)cc(Cl)cc1-c1nc2ccccc2s1)c1ccc(Br)o1 | 13% | -6% | 11% | ? | ? | ?
CS(=O)(=O)Nc1ccc(C2=NN(C(=O)c3ccco3)C(c3cccc(F)c3)C2)cc1 (stereo not given) | -4% | -21% | -25% | . | ? | 14µM*
CC(C)c1nc(CN2CCCCC2)cc(=O)[nH]1 | -6% | 11% | -5%[10 µM] | . | -1% | -3%
O=S(=O)(NCCOCC(F)(F)F)c1ccc2oc3ccccc3c2c1 | 10% | ? | -26% | ? | 10% | 8.9µM*
Cc1cc(NS(=O)(=O)c2ccc(NC(=O)c3ccc(Br)o3)cc2)nc(C)n1 | -5% | 9% | 4% | . | 2% | ?
COc1ccc(Cn2nnnc2C(c2cccs2)N2CCCCCC2)cc1 (stereo not given) | 28% | ? | 8%[10 µM] | -16% | -11% | 13µM*
CC(C)CC(=O)Nc1ccc(-c2cn3ccsc3n2)cc1 | -6% | ? | -188%[0.074 µM] | 25µM* | 9% | 0%
CCC(=O)N(Cc1cc2ccc(C)cc2n2nnnc12)C1CCCCC1 | 8% | -6% | 10%[1.9 µM] | -3% | -3% | 5µM*
CCN(CC)S(=O)(=O)c1ccc(N2CCCC2)c(NC(=O)Cc2ccccc2)c1 | -1% | 31%[9.22 µM] | 23%[10 µM] | . | 1% | .
Cn1c(=O)[nH]c(=O)c2c1nc(CN1CCN(c3ccccc3F)CC1)n2CCCc1ccccc1 | 2% | 6% | -5%[10 µM] | 7% | 6% | 3.2µM*
Cc1ccccc1-c1noc(-c2ccccc2C(=O)NCC2CCCO2)n1 (stereo not given) | 5% | -7%[9.22 µM] | -9%[10 µM] | . | 7% | .
O=C(O)CCSc1nc2ccccc2s1 | -18% | 5% | 9% | ? | -13% | 25µM*
Cc1ccc2oc3c(c(=O)c2c1)C(c1ccc(F)cc1)N(CCCN1CCOCC1)C3=O (stereo not given) | 2% | ? | -32% | -25% | ? | 3.5µM*
O=C1CC(c2ccccc2)CC(=NCCO)/C1=C(\O)CCCN1C(=O)c2ccccc2C1=O (stereo not given) | -3% | 9% | -32% | . | 1% | ?
